Publication PMC4336329 (PLoS ONE, 2015)
The campaign covered roughly 310,000 compounds. About 14,000 (4.5%) showed an effect of 50% or more. Effects have a minus sign here. Only a selection was taken, and strong results are over-represented in it overall.

Molecular target: human ether-à-go-go-related gene (hERG) potassium channel (human, UniProt Q12809)
Experiment: primary screen, population patch clamp on CHO cells stably expressing hERG; higher = less effect of the substance
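Further: peak tail current of the secondary pulse compared with the same well before compound.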

Sequence of human ether-à-go-go-related gene (hERG) potassium channel (Q12809 whole entry, looked up): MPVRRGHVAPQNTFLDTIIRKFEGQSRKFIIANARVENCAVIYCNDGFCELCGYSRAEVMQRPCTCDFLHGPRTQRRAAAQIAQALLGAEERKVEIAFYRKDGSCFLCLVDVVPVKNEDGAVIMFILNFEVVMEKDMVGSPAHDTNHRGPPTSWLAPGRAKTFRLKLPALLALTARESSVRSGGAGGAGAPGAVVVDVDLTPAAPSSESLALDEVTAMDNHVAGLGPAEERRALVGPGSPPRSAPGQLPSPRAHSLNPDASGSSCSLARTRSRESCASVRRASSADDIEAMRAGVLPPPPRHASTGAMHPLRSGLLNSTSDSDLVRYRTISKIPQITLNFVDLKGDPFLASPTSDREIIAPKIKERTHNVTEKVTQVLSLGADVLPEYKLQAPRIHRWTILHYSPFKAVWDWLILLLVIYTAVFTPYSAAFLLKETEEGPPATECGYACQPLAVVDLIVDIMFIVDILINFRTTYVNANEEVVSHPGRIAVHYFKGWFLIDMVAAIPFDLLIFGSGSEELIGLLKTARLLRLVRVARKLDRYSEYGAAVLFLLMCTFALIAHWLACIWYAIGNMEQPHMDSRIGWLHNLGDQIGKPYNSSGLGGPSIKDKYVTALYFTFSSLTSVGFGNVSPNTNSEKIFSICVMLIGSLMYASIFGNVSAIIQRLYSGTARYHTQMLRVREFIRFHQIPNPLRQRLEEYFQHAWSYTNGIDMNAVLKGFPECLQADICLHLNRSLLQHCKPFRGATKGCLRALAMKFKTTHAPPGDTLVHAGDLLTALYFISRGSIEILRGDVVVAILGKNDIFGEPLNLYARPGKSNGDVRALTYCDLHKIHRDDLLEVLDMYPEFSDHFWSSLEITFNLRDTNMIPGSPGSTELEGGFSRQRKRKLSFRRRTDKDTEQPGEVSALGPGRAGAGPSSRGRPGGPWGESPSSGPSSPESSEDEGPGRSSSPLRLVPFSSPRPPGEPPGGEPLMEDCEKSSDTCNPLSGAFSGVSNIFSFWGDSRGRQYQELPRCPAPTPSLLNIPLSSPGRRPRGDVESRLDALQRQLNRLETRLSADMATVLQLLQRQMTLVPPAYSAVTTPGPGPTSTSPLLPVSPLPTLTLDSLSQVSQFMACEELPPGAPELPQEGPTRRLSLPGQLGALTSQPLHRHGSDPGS

| Structure (SMILES) | hERG current change (%, negative = inhibition) at 10uM |
| --- | --- |
| Clc1ccc(Cl)c(OCCCCN2CCCCC2)c1 | -59.2% |
| C=CCn1c(SCC(N)=O)nnc1-c1ccccc1O | 0.103% |
| COc1ccc(-c2oc3ncnc(NCCCN4CCOCC4)c3c2-c2ccc(OC)cc2)cc1 | 2.49% |
| COC(=O)c1ccccc1NC(=O)COC(=O)CO/N=C(\C)c1ccc2c(c1)OCO2 | 21% |
| CCC1c2ccc(C)n2CCN1C(=O)Nc1ccccc1C(=O)OC (centres unmarked) | 6.11% |
| Cc1ccc(NS(=O)(=O)c2ccc(C(=O)N3CC(C)CC(C)C3)cc2)cc1 (centres unmarked) | -58.7% |
| COc1cc(CN2CCN(Cc3ccc(SC)cc3)CC2)cc(OC)c1O.O=C(O)C(=O)O | -67.9% |
| CCOc1ccc(Nc2cc(=O)oc3ccccc23)cc1 | 7.78% |
| CCc1cc2c(CN3CCN(CC)CC3)cc(=O)oc2cc1O | -8.81% |
| Cc1cc(=O)n2nc(N3CCC(C(=O)NCc4cccc(Cl)c4)CC3)sc2n1 | -43.7% |
| O=C(CN1CCN(S(=O)(=O)N2CCOCC2)CC1)Nc1cc(Cl)ccc1Cl | -55.2% |
| COc1cccc(-c2ccc(NC(=O)C3CCCN(Cc4ccco4)C3)cc2)c1 (centres unmarked) | 6.02% |
| COC(CNc1ccc([N+](=O)[O-])c(NCC(OC)OC)c1C#N)OC | 5.62% |
| O=C(COC(=O)/C=C/c1ccc(Br)o1)NC1CCCCC1 | 11% |
| Cc1c(C(=O)N2CCCCC2)c(S(=O)(=O)Nc2cccc(Br)c2)c(C)n1C | -4.02% |
| Cc1nn(Cc2ccc(Cl)cc2)c(C)c1NC(=O)c1ccc([N+](=O)[O-])cc1 | -72.6% |
| CC(Oc1ccccc1)C(=O)NNS(=O)(=O)c1ccc([N+](=O)[O-])cc1 (centres unmarked) | 13.4% |
| Cn1c(SCCOc2ccc(F)cc2)nnc1-c1ccncc1 | -44.4% |
| CCOc1ccc(OCC)c(NC(=O)CN2CCN(CC)CC2)c1.Cl | -43.3% |
| CSc1ccc(Cn2nnc(C(=O)NCc3ccccc3)c2N)cc1 | -0.141% |

| Structure (SMILES) | hERG current change (%, negative = inhibition) at 10uM |
| --- | --- |
| Cc1ccc(NC(=O)N2CCN(C(=O)c3ccco3)CC2)cc1Cl | -2.38% |
| CCn1c(=O)c(=O)n(CC)c2cc(S(=O)(=O)Nc3ccc(C)cc3)ccc21 | 7.02% |
| O=C(CN1CCCCC1)N/N=C/c1cccc(Cl)c1 | -35.6% |
| O=C(N[C@@H]1CCC(=O)N(CC[C@H](Sc2ccccc2)c2ccccc2)CC1)OCc1ccccc1 | -24% |
| Cc1cccc(CSc2nc3c(cc2C#N)CCC3)c1 | 13.7% |
| CN1CCN(/N=C/c2cccc(Cl)c2Cl)CC1.Cl | 6.09% |
| O=C(NCCN1C(=O)S/C(=C\c2ccccc2)C1=O)C1CCN(S(=O)(=O)c2cccs2)CC1 | -23.8% |
| Cl.O=C(NCCCn1ccnc1)c1ccc(N2CCCCCC2)c([N+](=O)[O-])c1 | -64% |
| CCN1CCN(CCc2nc3cc([N+](=O)[O-])ccc3n2C)CC1 | -16.9% |
| COc1cc(CC(NC(C)=O)C(=O)NC2CCN(c3c(Cc4ccccc4)c(C)nc4ncnn34)CC2)cc(OC)c1 (centres unmarked) | 12% |
| Cc1nn(Cc2ccccc2)c(Cl)c1C(=O)OCC(=O)NC(=O)NC12CC3CC(CC(C3)C1)C2 | 11.5% |
| COc1ccc(CCNC(=S)Nc2cc(C)ccc2C)cc1 | -15.9% |
| CCOCC(=O)Nc1ccc([N+](=O)[O-])cc1C | 5.75% |
| c1c(CC2CCCC2)nnn1C[C@H]1CC[C@@H]([C@@H]2CC[C@H](Cn3cc(CC4CCCC4)nn3)O2)O1 | -57.6% |
| Cc1nn(Cc2ccc(C(=O)NC3CCCCC3)o2)c(C)c1Br | -34.6% |
| O=C(NCC1CCCO1)C(c1ccncc1)N(Cc1cccs1)C(=O)Cn1nnc(-c2ccc(F)cc2)n1 (centres unmarked) | -60.1% |
| COc1ccc(-n2c(C)nc3sc4c(c3c2=O)CCCC4)cc1 | -20.3% |
| O=C(CN1CCC(C(=O)c2cccc(Cl)c2)CC1)Nc1ccc(C(=O)O)cc1 | 16% |
| CCOc1ccc(C2C(C#N)=C(N)SC(N)=C2C#N)cc1OCC | 13.5% |
| CN(C)[C@@H]1C(=O)C(C(N)=O)=C(O)[C@@]2(O)C(=O)C3=C(O)c4c(O)cccc4[C@@](C)(O)C3[C@H](O)C12.Cl (some centres unmarked) | -1.22% |

| Structure (SMILES) | hERG current change (%, negative = inhibition) at 10uM |
| --- | --- |
| COc1cc2c(cc1OC)-c1c(OC)c(OC)c(OC)c3ccnc(c13)C2=O | -53.8% |
| CCC(CC)C(=O)Nc1cc(C(=O)NCCc2ccccc2)ccc1Cl | -8.24% |
| CCOC(=O)c1ccc(NC(=O)c2ccc(C)c(S(=O)(=O)N3CCOCC3)c2)cc1 | -33.4% |
| O=C(c1ccc(Cl)cc1)C1CCCN(Cc2cnn(-c3ccccc3)c2)C1 (centres unmarked) | -74.6% |
| CC(C)c1nc2oc3c(NCC4CCCO4)ncnc3c2c2c1CCC2 (centres unmarked) | -27.4% |
| COC(=O)C1CN(C(=O)COc2cccc(C)c2C)c2ccccc2O1 (centres unmarked) | -6.63% |
| Cc1ccc(Cc2c(C)c(C#N)c3[nH]c4ccccc4n3c2=O)cc1 | 11.4% |
| CNS(=O)(=O)c1cccc2cccnc12 | 11.1% |
| COc1ccc(C)cc1NC(=O)CN1C(=O)COc2ccc(S(=O)(=O)N3CCC(C)CC3)cc21 | 26.3% |
| C=CCn1c(-c2cccs2)nc2ccccc21 | 3.12% |
| Cl.Cn1c(C(=O)N2CCN(Cc3ccc4c(c3)OCO4)CC2)cc2sccc21 | -8.46% |
| Cn1c(=O)c(=O)n(C)c2cc(S(=O)(=O)CCC(=O)NCc3ccccc3)ccc21 | 20% |
| Cc1cc(=O)oc2cc(OCC(O)CN3CCN(c4ccccc4)CC3)ccc12.Cl (centres unmarked) | -47.4% |
| Cc1ccc(NS(=O)(=O)c2cccc(C(=O)N3CCN(C(=O)c4ccco4)CC3)c2)cc1 | -36.8% |
| CCCOc1ccccc1N/C(=N/c1nc(C)cc(C)n1)NC(=O)Nc1ccc(Cl)cc1 | -1.32% |
| CSc1nc(N2CCN(Cc3ccc4c(c3)OCO4)CC2)c2ccccc2n1 | -16.7% |
| Cc1nc([N+](=O)[O-])c(NCCO)n1Cc1ccccc1 | 8.23% |
| Cc1ccc2c(c1)nnn2C1CCN(CC(=O)NCCc2nc3ccccc3[nH]2)CC1 | -27.9% |
| NC(=O)c1ccc(N2CCN(c3ccccc3F)CC2)c([N+](=O)[O-])c1 | -25.5% |
